From the supplement of paper PMC10681739

Tests used:
[1] = molecular target: T1, ETS1 (UniProt P14921); assay: ETS1 binding intensity (PBM fluorescence), ETS1 alone (arbitrary fluorescence units); higher = stronger binding; conditions: ETS1 concentration 1 nM; RUNX1 concentration 0 nM
T1 sequence: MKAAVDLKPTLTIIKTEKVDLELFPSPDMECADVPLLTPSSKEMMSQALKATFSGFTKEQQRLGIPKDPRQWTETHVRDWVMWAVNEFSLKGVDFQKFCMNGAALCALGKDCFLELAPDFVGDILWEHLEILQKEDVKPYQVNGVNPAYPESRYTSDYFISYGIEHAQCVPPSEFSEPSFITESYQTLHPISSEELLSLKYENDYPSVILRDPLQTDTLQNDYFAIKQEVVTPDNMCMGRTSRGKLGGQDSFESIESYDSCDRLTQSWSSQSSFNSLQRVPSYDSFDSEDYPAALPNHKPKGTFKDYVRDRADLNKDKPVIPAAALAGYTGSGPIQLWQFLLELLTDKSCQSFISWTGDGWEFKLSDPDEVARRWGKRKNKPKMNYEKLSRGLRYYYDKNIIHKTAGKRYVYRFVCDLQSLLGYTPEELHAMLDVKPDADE

[2] = molecular target: T1, ETS1; assay: ETS1 binding intensity (PBM fluorescence) in presence of RUNX1, normalised to ETS1-only experiment (arbitrary fluorescence units); higher = stronger binding; conditions: ETS1 concentration 1 nM; RUNX1 concentration 25 nM

Row | Sequence | ETS1 binding intensity [1] | ETS1 binding intensity [2]
1 | CGTTTGCCTATCTTCCTCCCCACAGAAGCACTCCAT | 453 | 399
2 | TTGCGTCACGTCCGGCCTGCGAGTTACCGCCCACTC | 690 | 603
3 | CAAGCCACTTCCTTTCTTGCTCCCACAACCTGTGTT | 579 | 471
4 | GTCCTCCAGGAAGCCCGCGCTAACCACCGTGCCTTT | 420 | 688
5 | GAAGAAGTCAGGAAATGCTGCCGCAGCAGCCAGCCC | 878 | 1070
6 | CCTCCTCTTCCTCCCCACTCTGCACATGCGGCTGGG | 520 | 344
7 | ACGTAGACAGGAAAGTAATGTGGTTCAGGACTGAGT | 746 | 766
8 | TCACCCTCTCACTTCCTGCGGGTCCCAGGCTCAGGC | 896 | 790
9 | TAGGCCGGAAAGCACCACCGTCCTCCCGCAGGCCGC | 455 | 386
10 | GGTCACATCCTTTCCCTTCTGTGTCTCAGCCGCAGT | 421 | 449
11 | TGGGATTCTCACTTCCGATCAGCGGTCCTGAACCCG | 707 | 622
12 | TGGGCCAGCACGTCCGGGTGGTCAGGACGCGCGCTT | 458 | 451
13 | CCTGTTCCGGGCTCCGTACACCCAGGCCCGCAGCTG | 550 | 494
14 | TGCCGTTTCCGGGTCACCCAGGCAGCTTGTGGCGGC | 528 | 478
15 | AGCACCCCACATCCTGCACCCCACAACCCAGATCCC | 510 | 546
16 | CCTGTCTGCTTCCGCCCGGCTTCGGCCCACAGTCAA | 511 | 441
17 | GCTGCGCAGAGGAAACCAGGCTTGTTGGTTTTCATG | 432 | 457
18 | TGCTTAGAACACGGAAACACTGAGGTTTTACTTTGA | 482 | 560
